Screen size: about 4,900 compounds; about 2,000 (41%) were called active.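 Rule for the calls: active = thallium signal drop beyond 5 SD of the untreated control mean, on both duplicate plates; inactive = the rest.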 The set was probably picked from earlier hits. Not all results are given here.

The experiment can be described thus: nonspecific activity without KCNK9 expression – cell-based, second counter screen, non-induced KCNK9-HEK293, counter-screen for KCNK9 inhibitor project, confirmation (AID 492997).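 For inhibition: plate controls were buffer only IC0 wells for no effect and SID17386958 at its maximal inhibitory level for full effect.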 Conditions: non-induced KCNK9-HEK293, FluxOR thallium flux, at 10 µM; stronger effect = higher value.
For `CC1=C/C(=N\OS(=O)(=O)c2ccccc2)C=CC1=O`, the inhibition – broadly, the share of the control response that was lost under treatment – is “inactive”.
On to `O=C(COC(=O)c1c2c(nc3ccccc13)CCCC2)c1ccc(Br)s1`, for which the inhibition was 22.5% (active).
Regarding `Cc1cccc(C(=O)Nc2ccccc2N2CCN(c3ccc(F)cc3)CC2)c1`, the inhibition was 29.5% (active).
For the compound `C=CCOc1ccc(/C=N/NC(=O)C(C)Sc2ccccn2)cc1OCC` (configuration not stated), the inhibition is 39% (active).
As to `CCCCCn1c(=O)c(C(=O)OCC)c(Cl)c2ccccc21`, the inhibition is 40.5% (active).
Regarding `Cc1cc(OC(C)C(=O)Nc2ccc(S(=O)(=O)Nc3onc(C)c3C)cc2)cc(C)c1Cl` (configuration not stated), the inhibition result is “inactive”.
Take `O=C(Cc1ccccc1)n1nc(-c2ccccc2)nc1NCc1ccco1`: the inhibition was 33% (active).
On to `COC(=O)c1cc(NC2c3ccccc3C(=O)N2c2ccc(Cl)cn2)cc(C(=O)OC)c1` (configuration not stated), for which the inhibition was 28.5% (active).
For `COc1cccc(COc2ccc(N(C)S(=O)(=O)c3ccccc3)cc2)c1`, the inhibition is 49.5% (active).
With `COc1ccccc1NC(=O)CSc1nc2sc(C)c(C)c2c(=O)n1Cc1ccco1` the figure was 38.5% (active); with `CCCN1C(=O)C(Cc2nc3ccccc3c(=O)n2-c2ccccc2)c2cc(C)ccc21` (configuration not stated), 37.5% (active); with `Cc1ccccc1N1CCN(Cc2nc(Cc3ccccc3F)no2)CC1`, “inactive”.
With `COc1cccc2sc(NNC(=O)c3nc4ccccc4s3)nc12` the entry was “inactive”; with `FC(F)(F)c1cc(-c2ccco2)nc(NCc2ccc(Cl)cc2)n1`, 60.5% (active); with `COc1ccc(-c2n[nH]c3c2CN(C(=O)c2ccc(F)cc2)CC3)cc1`, “inactive”.
As for `Clc1ccc(CSc2nnc(/C=C/c3ccccc3)o2)c(Cl)c1`, the inhibition result was “inactive”.
For the compound `COc1cccc(C(=O)NCCSc2ccc(Br)cc2)c1`, the inhibition result is “inactive”.
For `CN(CCOc1ccccc1)C(=O)c1cc(COc2c(F)cccc2F)on1`, the inhibition result was “inactive”.
On to `O=C1/C(=C/c2ccc(F)cc2)SC(=S)N1NS(=O)(=O)c1ccccc1`, for which the inhibition result is “inactive”.
With `Cc1cc2ccccn2c1C(=O)c1cccc(F)c1` the entry was “inactive”.
As for `c1ccc(C(c2ccccc2)N2CCN(Cc3nnnn3C3CCCCC3)CC2)cc1`, the inhibition is 29% (active).
In the case of `COc1cc(Cl)ccc1OCc1cc(C(=O)N2CC[C@@H]3CCCC[C@H]3C2)no1`, the inhibition entry was “inactive”.
In the case of `COc1cccc(COC(=O)C2CCN(S(=O)(=O)c3ccc(Cl)cc3)CC2)c1OC`, the inhibition result is “inactive”.
Take `O=S(=O)(c1ccc(F)cc1)N1CCN(Cc2ccccc2C(F)(F)F)CC1`: the inhibition result was “inactive”.
As for `O=C(C[C@H]1C(=O)N(c2ccc(F)c(F)c2)C[C@@H]1Cc1ccccc1)Nc1ccccc1`, the inhibition was 37% (active).
For `O=C(Nc1ccc(Oc2ccccc2)cc1)c1ccco1`, the inhibition was 39.5% (active).
With `COc1cccc(OC)c1C(=O)Nc1sc2c(c1C(N)=O)CCCC2` the entry was “inactive”.

For the origin of these results see PubChem BioAssay AID492997 (Johns Hopkins Ion Channel Center, 2010).
